These results are taken from PubChem BioAssay.

For experiment [1], the system named is Human papillomavirus type 1a protein E7 (residues 44-93). Description: HPV1a E7 fragment binders on microarrays, primary screen, biochemical, small-molecule microarray, residues 44-93, 635 nm fluorescence (AID 1108).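 Also: E7 fragment applied at 1 µg/mL in TBST for 1 h at 4 C; score combines spot fluorescence with its signal to noise ratio.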 To be noted: small-molecule microarray binding, fluorescence 635 nm; higher = more signal.
A short description of experiment [2]: modulators of HCV replicon luciferase signal, primary screen, HCV replication inhibitor project, Huh7 cells, luciferase reporter (AID 1109).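 Also: huh7 hepatoma cells harbouring a luciferase neomycin HCV replicon reporter; luciferase luminescence as measure of HCV replicon replication; test concentration not given here.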 To be noted: 48 h, higher = more signal. Background: In antiviral work, replicon cells carry a viral genome segment that copies itself.
Experiment [3] addresses Left-right determination factor 2 (Homo sapiens) (UniProt O00292). Description: LEFTY2 binders on small-molecule microarrays, primary screen, biochemical, small-molecule microarray, 635 nm fluorescence scan (AID 1110). To be noted: LEFTY2 binding, higher = more signal.
The target of experiment [4] is Calmodulin-1 (Homo sapiens) (UniProt P0DP23). Description: CALM1 binders on microarrays, EGTA buffer, profiling panel, biochemical, small-molecule microarray, Cy5-labelled CALM1 (AID 1111).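 Also: labelled calmodulin applied in Tris saline Tween buffer holding calcium plus EGTA and DTT.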 To be noted: Cy5-CALM1 binding fluorescence, higher = more signal.
Experiment [5] shares this target. In words: calcium-bound CALM1 binders on microarrays, profiling panel, artefact control for SMM control-protein annotation, biochemical, small-molecule microarray, Cy5-labelled CALM1, plus calcium (AID 1112).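 Also: score merges spot fluorescence with signal to noise from triplicate slides.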 To be noted: Cy5-CALM1 binding fluorescence, higher = more signal.
Experiment [6] in a line: small-molecule microarray binders of probe aWnt5a, primary screen, biochemical, biotinylated probe, 635/667 nm fluorescence (AID 1113).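 Also: score merges 667 nm fluorescence intensity with signal-to-noise per printed feature.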 To be noted: higher = more signal.
The nature of experiment [7]: small-molecule microarray binders of probe aShh, primary screen, biochemical, biotinylated probe, 635/667 nm fluorescence (AID 1114).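 Also: probe is biotin-labelled aShh protein from a stem cell growth factor screen; measures binding of labelled protein to compounds printed on the slide; score merges feature fluorescence at 667 nm with signal-to-noise.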 To be noted: higher = more signal.
A short description of experiment [8]: small-molecule microarray binders of probe aNog, primary screen, biochemical, biotinylated probe, 635/667 nm fluorescence (AID 1115).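 Also: probe is biotinylated aNog protein used at 0.15 µg/mL for 1 h at 4 C; z-score combines 667 nm fluorescence of each spot with its signal to noise.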 To be noted: higher = more signal.
Experiment [9] deals with Torsin-1A-interacting protein 1 (Homo sapiens) (UniProt Q5JTV8). Description: LAP1 binders from COS7 cell lysate, primary screen, small-molecule microarray, 635/667 nm fluorescence (AID 1116). To be noted: COS7-hLAP1 lysate binding, 635 nm fluorescence, higher = more signal.
Experiment [10] has as its target Alpha-bungarotoxin (Bungarus multicinctus) (UniProt P60615). Description: alpha-bungarotoxin binders on microarray, profiling panel, artefact control for SMM control protein annotation, biochemical, small-molecule microarray, Alexa647 label, 635/667 nm fluorescence (AID 1117). To be noted: alpha-BTX-A647 binding fluorescence, higher = more signal.

Sequence of Torsin-1A-interacting protein 1 (Homo sapiens) (Q5JTV8 whole entry, looked up): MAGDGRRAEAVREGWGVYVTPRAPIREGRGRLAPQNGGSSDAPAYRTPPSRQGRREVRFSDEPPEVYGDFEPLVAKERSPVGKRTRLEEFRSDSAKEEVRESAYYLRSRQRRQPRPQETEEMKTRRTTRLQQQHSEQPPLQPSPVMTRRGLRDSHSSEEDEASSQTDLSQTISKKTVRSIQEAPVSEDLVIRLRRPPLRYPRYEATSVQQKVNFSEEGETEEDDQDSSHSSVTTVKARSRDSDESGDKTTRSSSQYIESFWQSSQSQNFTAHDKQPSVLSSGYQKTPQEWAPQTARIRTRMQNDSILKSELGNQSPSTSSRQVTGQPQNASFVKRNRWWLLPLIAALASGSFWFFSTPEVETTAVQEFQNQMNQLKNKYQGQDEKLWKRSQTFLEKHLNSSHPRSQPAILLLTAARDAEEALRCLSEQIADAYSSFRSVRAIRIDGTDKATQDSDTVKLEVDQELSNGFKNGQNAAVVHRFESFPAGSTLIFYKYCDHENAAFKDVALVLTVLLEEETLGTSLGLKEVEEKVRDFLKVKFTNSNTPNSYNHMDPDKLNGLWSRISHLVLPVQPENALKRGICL
Sequence of Alpha-bungarotoxin (Bungarus multicinctus) (P60615 whole entry, looked up): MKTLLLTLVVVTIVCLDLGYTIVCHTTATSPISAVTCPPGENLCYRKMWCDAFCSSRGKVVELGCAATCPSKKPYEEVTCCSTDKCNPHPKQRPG
Sequence of Left-right determination factor 2 (Homo sapiens) (O00292 whole entry, looked up): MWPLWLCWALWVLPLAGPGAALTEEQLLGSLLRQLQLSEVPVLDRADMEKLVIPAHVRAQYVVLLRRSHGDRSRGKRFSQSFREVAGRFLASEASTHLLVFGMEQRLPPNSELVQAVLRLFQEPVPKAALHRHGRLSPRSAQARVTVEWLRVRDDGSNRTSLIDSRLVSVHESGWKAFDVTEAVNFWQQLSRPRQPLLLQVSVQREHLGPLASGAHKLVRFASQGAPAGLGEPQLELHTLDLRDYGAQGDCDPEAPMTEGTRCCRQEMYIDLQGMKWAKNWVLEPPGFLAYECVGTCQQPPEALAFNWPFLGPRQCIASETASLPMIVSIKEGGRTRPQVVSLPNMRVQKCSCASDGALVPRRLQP

As for `Cc1ccc(F)cc1S(=O)(=O)N[C@@H]1CCN(Cc2ccc(CC(C)C)cc2)C1`, the composite z-score is 0.135 in experiment [1]; -0.185 in [3]; -0.793 in experiment [4]; -0.328 in [5]; -0.23 in experiment [6]; -0.138 in [7]. Further, the composite z-score in experiment [8] is -0.272; in experiment [9], 0.464; in experiment [10] it was 0.0331. The z-score in experiment [2] is -3.88.
Regarding `COc1ccc([Si](C)(C)[C@@H]2[C@@H](CC(=O)N3CCC[C@H]3CO)O[C@]3(C(=O)N(Cc4cccc(N5CCC5=O)c4)c4ccccc43)[C@H]2C)cc1`, the composite z-score in [1] is 1.4; in [3], 0.162; in experiment [4], 0.504; in experiment [5], -0.098; in experiment [6], -0.0236; in [7] it was 0.199. In addition, the figures for the composite z-score in experiment [8], in experiment [9] and in experiment [10] were 0.15, 0.989 and 1.44, respectively. Besides, in experiment [2], the z-score was -2.1.
Turning to `COc1ccc(-c2nc3c(c4c2C[C@H](C)OC4)CN(CCC(C)C)CC3)cc1`, the composite z-score is 1.35 in [1]; 0.6 in experiment [3]; 0.518 in experiment [4]; 0.038 in experiment [5]; -0.0239 in [6]; 0.123 in experiment [7]. Moreover, the composite z-score in experiment [8] was -0.131; in experiment [9], 0.269; in experiment [10] it was 0.615. Besides, the z-score in experiment [2] was -0.257.
Take `C=CCNC(=O)[C@H]1[C@@H]2C(=O)O[C@@H](c3ccccc3)[C@@H](c3ccccc3)N2[C@@H](c2ccc(O)cc2)[C@]12C(=O)N(C(=O)OCCOC)c1ccc(C#CC3=CCCCC3)cc12`: the composite z-score was 1.04 in experiment [1]; 0.879 in experiment [3]; 1.64 in experiment [4]; 0.566 in experiment [5]; 0.523 in experiment [6]; 1.92 in experiment [7]. The composite z-score in [8] was 2.64; in experiment [9] it was 2.09; in experiment [10], 1.79. The compound further came in with a z-score in experiment [2] of -0.812.
Take `CC(C)C[C@@H]1NC(=O)[C@H]2C[C@@H](C(=O)O)[C@@H](c3ccc(O)cc3)N2C1=O`: the composite z-score in [1] is 0.635; in experiment [3] it was 0.0945; in [4], -0.187; in experiment [5] it was 0.131; in [6], -0.0704; in [7] it was 0.0611. Besides, the composite z-score in [8] was -0.144; in experiment [9] it was 0.588; in experiment [10], 2.19. In experiment [2], this compound gave a z-score of 3.51.
In the case of `CO[C@@H]1COC(=O)CCC[C@@H](C)[C@H](OC)COC(=O)CCC[C@H]1C`, the composite z-score was -0.341 in [1]; 0.862 in [3]; -0.454 in [4]; -0.966 in experiment [5]; -0.0445 in experiment [6]; -0.206 in experiment [7]. For the same compound, the composite z-score is -0.303 in [8], 0.665 in experiment [9] and -0.12 in [10]. The compound also yielded a z-score in experiment [2] of -1.38.
In the case of `CCOC(=O)C1=CCC(c2cc3ccccc3[nH]2)NC1` (stereo not given), the composite z-score was -0.192 in [1]; 0.208 in [3]; -0.219 in experiment [4]; 0.19 in experiment [5]; 0.0438 in experiment [6]; 0.204 in experiment [7]. In addition, the figures for the composite z-score in [8], in experiment [9] and in [10] were 0.562, 0.97 and 0.864, respectively. For the same compound, in [2], the z-score is -0.312.
Turning to `O=C1C[C@@H](O)[C@@H](O)[C@@H]2[C@@H]3C(=O)N(Cc4ccc5c(c4)OCO5)C(=O)[C@@H]3CC[C@@H]12`, the composite z-score is -0.0301 in experiment [1]; 0.796 in experiment [3]; -0.504 in [4]; -0.56 in experiment [5]; -0.0405 in experiment [6]; 0.0278 in experiment [7]. Moreover, the composite z-score in experiment [8] was -0.239; in [9], 0.441; in experiment [10] it was 0.0541. The z-score in experiment [2] is -0.644.
On to `COc1cccc([C@H]2Oc3ccc(OC)cc3C(=NO[C@H](C)c3cn([C@@H]4COC[C@H]4O)nn3)[C@@H]2O)c1`, for which the composite z-score in experiment [1] was -0.632; in experiment [3], -0.647; in experiment [4] it was 0.0409; in experiment [5], -0.421; in experiment [6], -0.184; in experiment [7], -0.147. For the same compound, the figures for the composite z-score in experiment [8], in experiment [9] and in [10] were -0.36, -0.1 and 1.7, respectively. In addition, in [2], the z-score was -0.0869.
As for `CC(=O)OC[C@H]1O[C@@H](ON=C[C@@H](C)[C@H](OCc2ccccc2)C(C)C)[C@H](OC(C)=O)[C@@H](OC(C)=O)[C@@H]1OC(C)=O`, the composite z-score in experiment [1] was 0.162; in experiment [3], 0.619; in experiment [4], 0.336; in experiment [5], -0.815; in [6] it was -0.0754; in [7], -0.19. Also, the composite z-score in [8] was -0.144; in [9], -0.563; in experiment [10], 0.226. The z-score in experiment [2] was -0.518.
As to `O=C1[C@H]2[C@H]3[C@H](O)[C@H](O)CC(=NOC[C@@H](O)COCc4ccco4)[C@H]3CC[C@H]2C(=O)N1C1CCCCC1`, the composite z-score in experiment [1] is -0.417; in experiment [3], 1.05; in [4], -1.04; in experiment [5] it was -1.77; in [6], -0.104; in [7], -0.138. Moreover, the composite z-score in experiment [8] was -0.402; in [9] it was -0.324; in experiment [10], -0.32. Also, the z-score in experiment [2] is -0.353.
As to `CCOC(=O)NN=C1C[C@@H](O)[C@@H](O)[C@@H]2[C@@H]3C(=O)N(C4CCCCC4)C(=O)[C@@H]3CC[C@@H]12`, the composite z-score in experiment [1] is 0.0883; in experiment [3], 0.342; in [4] it was -0.29; in experiment [5], -0.401; in [6], -0.0462; in experiment [7] it was -0.341. The composite z-score in experiment [8] is -0.158; in experiment [9] it was 0.109; in [10], 0.601. Also, the z-score in [2] is -0.336.
